From PubChem BioAssay come the findings set out here.

The structures appear in SMILES notation.

This experiment in a line: binders of probe aFSTL3 on microarray, primary screen, stem cell growth factor project, biochemical, small-molecule microarray, fluorescence 635/667 (AID 1064).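 Also: measures binding of the biotinylated anti-FSTL3 antibody to printed compounds.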 Conditions: higher = more signal.
`C=CC[C@@]1(C(=O)NCC(O)CO)N=C(c2ccc(OCCCO)cc2)O[C@@H]1c1ccccc1CN=[N+]=[N-]` (some centres undefined) had a composite z-score of 0.325.

In the case of `CO[C@H]1COC(=O)[C@@H](C)NC(=O)CC=C[C@@H](C)[C@H](OC)COC(=O)CC=C[C@@H]1C`, the composite z-score was -0.691.

`CC(C)C[C@@H]1NC(=O)[C@H]2C[C@@H](C(=O)NCCCCCC[N+](C)(C)C)[C@@H](c3ccc(O)cc3)N2C1=O`: the composite z-score is -0.332.

Consider `Cc1ccc(S(=O)(=O)N[C@H]2COC(=O)CC=C[C@H](C)COC(=O)N[C@@H](C)C(=O)CC=C[C@@H]2C)cc1`, for which the composite z-score was -0.667.

Take `C#CCCCON=C1C[C@@H](O)[C@@H](O)[C@@H]2[C@@H]3C(=O)N(Cc4ccc5c(c4)OCO5)C(=O)[C@@H]3CC[C@@H]12`: the composite z-score is -0.158.

Consider `CO[C@H]1COC(=O)[C@@H](OCc2ccccc2)C=C[C@H](C)[C@@H](OC)COC(=O)[C@H](OCc2ccccc2)C=C[C@@H]1C`, for which the composite z-score was -0.617.

On to `COCCOC(=O)N1C(=O)[C@@]2(c3cc(C#CCCO)ccc31)[C@H](c1ccc(OCCO)cc1)N1[C@H](c3ccccc3)[C@H](c3ccccc3)OC(=O)[C@H]1[C@@H]2C(=O)NC[C@H](O)c1ccccc1`, for which the composite z-score was -0.484.

On to `NC(=O)NCC#Cc1ccc2c(c1)[C@]1(C(=O)N2)[C@H](c2ccccc2OCCO)N2[C@H](c3ccccc3)[C@H](c3ccccc3)OC(=O)[C@H]2[C@@H]1C(=O)N1CCN(c2ncccn2)CC1`, for which the composite z-score is 0.533.

As to `COCCOC(=O)N1C(=O)[C@@]2(c3cc(C#CCCO)ccc31)[C@H](c1ccc(O)cc1)N1[C@H](c3ccccc3)[C@H](c3ccccc3)OC(=O)[C@H]1[C@@H]2C(=O)Nc1nc2ccccc2s1`, the composite z-score is -0.243.
